The target of one test is Albumin (Bos taurus) (UniProt P02769). The experiment in a line: bovine serum albumin binders on microarray, profiling panel, artefact control for SMM control protein annotation, biochemical, small-molecule microarray, Alexa647 label, 635/667 nm fluorescence (AID 1118).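 Further: score merges 667 nm emission intensity and signal-to-noise per printed compound spot.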 Particulars: BSA-A647 binding, fluorescence 635 nm, higher = more signal.
Test [1] can be described thus: small-molecule microarray binders of probe aXIP, primary screen, biochemical, NeuroSMM set, 635/667 nm fluorescence (AID 1119).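 Further: probe is the protein aXip251-270 applied at 1 µg/mL to compound-printed slides; binding of probe to printed compounds measured as 667 nm fluorescence plus signal to noise.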 The conditions noted are these: higher = more signal, called active from +8 up or from −8 down.
A short description of test [2]: small-molecule binders of probe aNOTCH3, primary screen, biochemical, small-molecule microarray, 635/667 nm fluorescence (AID 1120).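 Further: probe is a biotin-tagged antibody raised against NOTCH3 rather than NOTCH3 protein; score merges spot fluorescence near 667 nm with spot signal to noise.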 Particulars: higher = more signal.
Test [3] can be described thus: small-molecule binders of probe aNOTCH2, primary screen, biochemical, small-molecule microarray, 635/667 nm fluorescence (AID 1121).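 Further: score merges feature fluorescence read at 667 nm with its signal to noise.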 The conditions noted are these: higher = more signal.
Test [4] addresses Carbonic anhydrase 2 (Homo sapiens) (UniProt P00918). The experiment in a line: CAII small-molecule binders, profiling panel, biochemical, small-molecule microarray, Alexa647-labelled CAII (AID 1122). The conditions noted are these: CAII-A647 binding fluorescence, higher = more signal.
A short description of test [5]: COS7 lysate on small-molecule microarray, probe aHis, 635 nm (AID 1123).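 Further: z-score combines 667nm fluorescence intensity with signal-to-noise per printed compound spot.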 Particulars: COS7 cell lysate, fluorescence, higher = more signal.
Test [6] in a line: compound binding in COS7 lysate, probe aLAP1, primary screen, cell lysate, small-molecule microarray (AID 1124).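 Further: lysate comes from COS7 cells expressing LAP1 and is applied at 0.3 µg/mL; score merges spot fluorescence near 667 nm with signal-to-noise over triplicate slides.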 The conditions noted are these: probe aLAP1, fluorescence, higher = more signal.
Another test deals with Sam68 (KHDRBS1). The experiment in a line: Sam68 small-molecule binders, primary screen, biochemical, small-molecule microarray, 635 nm fluorescence (AID 1125).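 Further: score merges 667 nm channel intensity with signal to noise over triplicate slides.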 The conditions noted are these: small-molecule microarray binding, higher = more signal.
Test [7] relates to Chordin-like protein 2 (CHRDL2). The experiment in a line: CHRDL2 small-molecule binders, primary screen, biochemical, small-molecule microarray, 635 nm fluorescence (AID 1126).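 Further: printed compound slides probed with Chrdl2 protein at 4 µg/mL for 1 h at 4 C; score merges 667 nm emission intensity with signal to noise over three replicate slides.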 Particulars: small-molecule microarray binding, fluorescence 635 nm; higher = more signal.
The target in test [8] is Concanavalin-A (Canavalia ensiformis) (UniProt P02866). The experiment in a line: ConA small-molecule binders, primary screen, artefact control for SMM control protein annotation, biochemical, small-molecule microarray, Alexa647 label, 635 nm (AID 1127).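 Further: z combines 667 nm emission intensity with signal-to-noise across three replicate slides.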 Particulars: ConA-A647 binding fluorescence, higher = more signal.
A short description of test [9]: anti-His antibody binders, primary screen, artefact control for SMM control protein annotation, biochemical, small-molecule microarray, 635 nm fluorescence (AID 1128).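 Further: score merges feature fluorescence with signal-to-noise for each printed compound spot.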 Particulars: anti-His Alexa647 antibody binding, higher = more signal.
Test [10] concerns Human papillomavirus type 1a E7 protein (residues 1-88). The experiment in a line: HPV1a E7 small-molecule binders, primary screen, biochemical, small-molecule microarray, residues 1-88, 635 nm (AID 1129). Particulars: small-molecule microarray binding, fluorescence 635 nm; higher = more signal.
Test [11] concerns the target Focal adhesion kinase 1 (Homo sapiens) (UniProt Q05397). The experiment in a line: small-molecule microarray binders of FAK, primary screen, biochemical, 635/667 nm fluorescence, BSA, DTT (AID 1130).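 Further: composite of spot emission at 667 nm and signal to noise over triplicate slides.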 Particulars: PTK2 binding, 635 nm fluorescence, higher = more signal.
The subject of test [12] is Fibrinogen (Alexa647-labelled). The experiment in a line: fibrinogen binders on compound microarrays, profiling panel, artefact control for SMM control-protein annotation, biochemical, small-molecule microarray, 635/667 nm fluorescence (AID 1131).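 Further: z-score merges 667 nm fluorescence with per-spot signal-to-noise over triplicate slides.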 The conditions noted are these: fibrinogen-A647 binding fluorescence, higher = more signal.
Test [13] deals with Follistatin (Homo sapiens) (UniProt P19883). The experiment in a line: follistatin binders on small-molecule microarrays, primary screen, biochemical, small-molecule microarray, 635/667 nm fluorescence (AID 1132). The conditions noted are these: FST binding, 635 nm fluorescence, higher = more signal.
In test [14] the target is Fibroblast growth factor 2 (Homo sapiens) (UniProt P09038). The experiment in a line: FGF2 binders on small-molecule microarrays, primary screen, biochemical, small-molecule microarray, 635/667 nm fluorescence (AID 1133). The conditions noted are these: small-molecule microarray binding, FGF2, fluorescence 635/667; higher = more signal.
Test [15] in a line: mitochondrial membrane potential change in A549 cells, profiling panel, cell-based, JC-1 fluorescence, basal, 24 h, 100 nL (AID 1138).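 Further: A549 lung adenocarcinoma cells under basal conditions with no added stimulus; test concentration not given here.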 Particulars: higher = more signal.
The subject of the next test is Lefty1. The experiment in a line: Lefty1 binders on small-molecule microarrays, primary screen, biochemical, small-molecule microarray, 635/667 nm fluorescence (AID 1139). The conditions noted are these: small-molecule microarray binding, fluorescence 635/667; higher = more signal.
Test [16] relates to wheat germ agglutinin (Triticum aestivum), Alexa647-labelled. The experiment in a line: wheat germ agglutinin binders on compound microarrays, profiling panel, artefact control for SMM control-protein annotation, biochemical, small-molecule microarray, 635/667 nm fluorescence (AID 1140).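 Further: score merges 667 nm feature emission with signal to noise over triplicate slides.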 The conditions noted are these: WGA-A647 binding, 635 nm fluorescence, higher = more signal.

Test [17] has as its target Luciferin 4-monooxygenase (Photinus pyralis) (UniProt P08659). The experiment in a line: firefly luciferase enzyme inhibitors, primary screen, biochemical, luminescence, purified enzyme, 2006 set (AID 1141).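 Further: cell-free assay with purified firefly luciferase at 100 ng per well in PBS; test concentration not given here.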 Particulars: SteadyGlo luminescence, 30 min, higher = more signal, called active from +8 up or from −8 down.

Activity calls are given as the source filed them.

From PubChem BioAssay come the findings set out here.

Chain of Albumin (Bos taurus) (P02769 whole entry, looked up): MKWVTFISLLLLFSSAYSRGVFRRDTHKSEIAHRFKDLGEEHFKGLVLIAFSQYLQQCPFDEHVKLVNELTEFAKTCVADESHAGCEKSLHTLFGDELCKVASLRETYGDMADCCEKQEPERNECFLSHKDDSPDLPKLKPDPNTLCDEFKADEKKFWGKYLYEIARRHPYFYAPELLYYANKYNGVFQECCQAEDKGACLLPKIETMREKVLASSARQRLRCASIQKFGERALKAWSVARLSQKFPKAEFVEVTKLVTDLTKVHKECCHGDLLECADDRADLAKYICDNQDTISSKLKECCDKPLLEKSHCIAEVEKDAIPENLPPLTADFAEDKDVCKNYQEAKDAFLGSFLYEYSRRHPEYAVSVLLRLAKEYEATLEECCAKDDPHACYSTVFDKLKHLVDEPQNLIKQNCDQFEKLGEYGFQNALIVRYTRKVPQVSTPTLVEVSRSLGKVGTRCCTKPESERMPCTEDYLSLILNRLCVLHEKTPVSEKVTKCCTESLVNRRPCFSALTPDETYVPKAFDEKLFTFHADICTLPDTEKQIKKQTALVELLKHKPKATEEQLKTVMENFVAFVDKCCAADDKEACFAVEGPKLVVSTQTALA
Chain of Fibroblast growth factor 2 (Homo sapiens) (P09038 whole entry, looked up): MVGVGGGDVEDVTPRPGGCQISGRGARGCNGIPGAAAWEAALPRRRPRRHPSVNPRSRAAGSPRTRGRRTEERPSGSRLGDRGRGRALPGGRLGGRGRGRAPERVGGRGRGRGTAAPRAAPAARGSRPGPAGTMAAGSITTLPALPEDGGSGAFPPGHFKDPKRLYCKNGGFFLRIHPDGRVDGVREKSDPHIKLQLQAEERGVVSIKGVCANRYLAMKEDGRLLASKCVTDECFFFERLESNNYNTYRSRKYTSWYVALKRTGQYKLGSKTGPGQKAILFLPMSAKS
Chain of Concanavalin-A (Canavalia ensiformis) (P02866 whole entry, looked up): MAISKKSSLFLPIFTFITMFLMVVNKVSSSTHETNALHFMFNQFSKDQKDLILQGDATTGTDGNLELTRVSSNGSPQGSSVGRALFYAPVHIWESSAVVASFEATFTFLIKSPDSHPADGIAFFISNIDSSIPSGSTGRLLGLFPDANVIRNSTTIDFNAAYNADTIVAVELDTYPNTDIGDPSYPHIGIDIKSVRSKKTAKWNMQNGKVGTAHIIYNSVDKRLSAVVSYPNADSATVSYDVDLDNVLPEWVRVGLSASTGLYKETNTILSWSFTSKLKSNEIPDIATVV
Chain of Follistatin (Homo sapiens) (P19883 whole entry, looked up): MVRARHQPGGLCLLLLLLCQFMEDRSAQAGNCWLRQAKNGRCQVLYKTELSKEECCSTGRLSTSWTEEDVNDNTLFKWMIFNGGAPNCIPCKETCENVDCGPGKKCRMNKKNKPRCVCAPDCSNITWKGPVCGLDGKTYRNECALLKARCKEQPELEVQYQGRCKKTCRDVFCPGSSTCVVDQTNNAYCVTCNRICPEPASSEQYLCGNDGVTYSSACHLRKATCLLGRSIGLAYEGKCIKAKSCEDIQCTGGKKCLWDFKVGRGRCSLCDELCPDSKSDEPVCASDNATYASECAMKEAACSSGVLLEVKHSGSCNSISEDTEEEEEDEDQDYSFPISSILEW
Chain of Focal adhesion kinase 1 (Homo sapiens) (Q05397 whole entry, looked up): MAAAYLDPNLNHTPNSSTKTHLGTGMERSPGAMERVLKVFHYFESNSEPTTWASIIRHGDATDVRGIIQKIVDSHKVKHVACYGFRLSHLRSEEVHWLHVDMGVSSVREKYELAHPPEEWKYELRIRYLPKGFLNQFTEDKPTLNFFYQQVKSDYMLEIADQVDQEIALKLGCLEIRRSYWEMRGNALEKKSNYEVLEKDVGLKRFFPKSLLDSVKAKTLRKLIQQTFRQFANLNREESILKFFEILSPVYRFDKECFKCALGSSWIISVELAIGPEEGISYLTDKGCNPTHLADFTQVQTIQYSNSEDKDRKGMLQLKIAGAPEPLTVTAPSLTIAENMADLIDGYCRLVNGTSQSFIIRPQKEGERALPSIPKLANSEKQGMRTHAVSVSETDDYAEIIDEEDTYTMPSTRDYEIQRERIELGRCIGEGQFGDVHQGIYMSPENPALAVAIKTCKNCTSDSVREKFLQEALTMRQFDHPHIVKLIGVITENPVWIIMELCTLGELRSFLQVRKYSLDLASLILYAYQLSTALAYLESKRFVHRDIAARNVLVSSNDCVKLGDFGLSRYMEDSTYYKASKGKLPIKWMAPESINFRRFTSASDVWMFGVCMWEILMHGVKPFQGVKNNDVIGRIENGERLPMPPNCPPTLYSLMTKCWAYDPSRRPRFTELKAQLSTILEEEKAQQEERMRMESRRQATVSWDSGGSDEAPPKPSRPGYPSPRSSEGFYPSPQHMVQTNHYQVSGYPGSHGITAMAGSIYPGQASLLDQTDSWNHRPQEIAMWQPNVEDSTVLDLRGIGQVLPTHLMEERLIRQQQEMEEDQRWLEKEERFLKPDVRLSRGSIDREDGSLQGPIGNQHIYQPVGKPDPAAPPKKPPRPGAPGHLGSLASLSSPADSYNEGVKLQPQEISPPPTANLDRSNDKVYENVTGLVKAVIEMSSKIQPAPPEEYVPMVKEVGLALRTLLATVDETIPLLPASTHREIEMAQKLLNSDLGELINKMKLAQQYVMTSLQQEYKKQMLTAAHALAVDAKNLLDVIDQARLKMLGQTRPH
Chain of Luciferin 4-monooxygenase (Photinus pyralis) (P08659 whole entry, looked up): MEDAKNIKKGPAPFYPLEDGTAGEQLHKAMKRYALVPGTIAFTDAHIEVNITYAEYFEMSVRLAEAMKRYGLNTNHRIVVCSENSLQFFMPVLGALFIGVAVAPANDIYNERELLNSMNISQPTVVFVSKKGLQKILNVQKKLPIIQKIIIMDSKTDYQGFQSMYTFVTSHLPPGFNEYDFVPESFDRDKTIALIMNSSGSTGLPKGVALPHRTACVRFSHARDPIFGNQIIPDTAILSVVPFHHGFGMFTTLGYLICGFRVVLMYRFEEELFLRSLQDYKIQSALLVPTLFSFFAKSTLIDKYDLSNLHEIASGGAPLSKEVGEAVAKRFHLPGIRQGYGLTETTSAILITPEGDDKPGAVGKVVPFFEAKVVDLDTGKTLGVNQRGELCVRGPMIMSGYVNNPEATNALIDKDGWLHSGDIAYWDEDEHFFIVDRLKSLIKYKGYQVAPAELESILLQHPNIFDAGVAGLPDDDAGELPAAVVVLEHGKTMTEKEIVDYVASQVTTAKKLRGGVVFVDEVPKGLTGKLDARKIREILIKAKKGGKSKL

On to `C=C(/C(=C/C[C@@H](OC(C)=O)c1cccc(OCCO)c1)c1cc(C(=O)OC)ccc1OC)C(C)C`, for which the composite z-score with Albumin (Bos taurus) is 0.805; in [2] it was -0.0014; in [3] it was -0.177; in test [4], 0.447; in test [5] it was 0.206; in test [6] it was 0.0418. Also, the composite z-score in the test on Sam68 (KHDRBS1) is 0.531; in test [7] it was 0.0865; in test [8], 0.574; in test [9], -0.422; in [10], 0.238; in [11], 0.543. Besides, the composite z-score was -0.75 in test [12]; 1.12 in [13]; 1.39 in [14]; 1.16 in the test with Lefty1; 0.743 in test [16]. For the same molecule, the composite Z-score in test [1] was 0.142 (inactive). In addition, the z-score in test [15] is 0.834; in [17], 0.0406 (inactive).

On to `COCCOC(=O)N1C(=O)[C@@]2(c3cc(C#Cc4ccc(OC)cc4)ccc31)[C@H](c1ccc(O)cc1)N1[C@H](c3ccccc3)[C@H](c3ccccc3)OC(=O)[C@H]1[C@@H]2C(=O)N1CCCCCCC1`, for which the composite z-score in the test with Albumin (Bos taurus) was 0.802; in test [2] it was 0.7; in test [3], -0.131; in [4] it was 0.466; in test [5] it was 2.11; in test [6], 0.575. The composite z-score with Sam68 (KHDRBS1) was 0.722; in [7], -0.508; in test [8], 0.498; in [9], -1.01; in test [10], 1.11; in test [11] it was 0.415. Further, the composite z-score was found to be 0.377 in test [12]; 1.25 in test [13]; 0.408 in test [14]; 0.391 in the test on Lefty1; 0.484 in [16]. For the same molecule, the composite Z-score in test [1] was -0.182 (inactive). The z-score in test [15] was -0.421; in test [17] it was -0.564 (inactive).

For `CC(C)N1C(=O)C[C@@](C(=O)NCCCN(C)C)(c2ccc([N+](=O)[O-])cc2)[C@H]1c1ccc(CO)cc1`, the composite z-score with Albumin (Bos taurus) is -0.0399; in [2] it was 0.0628; in test [3], -0.0698; in test [4] it was 0.573; in test [5] it was -0.185; in test [6], 0.0653. For the same molecule, the composite z-score in the test on Sam68 (KHDRBS1) was -0.579; in [7], -0.0507; in [8], -0.158; in [9], -0.616; in test [10], -0.605; in test [11], -0.519. In addition, the composite z-score in test [12] was 0.47; in [13], 0.316; in test [14], 0.875; with Lefty1 it was -0.0831; in test [16] it was -0.0539. For the same molecule, the composite Z-score in test [1] is 0.183 (inactive). Besides, the z-score is -0.488 in test [15] and -0.287 (inactive) in [17].

Turning to `COC(=O)[C@@]1(Cc2ccc(F)cc2)[C@H]2c3cc(C(=O)N4CCCC4)n(CCN4CNCC4=O)c3C[C@H]2CN1C(=O)c1ccccc1`, the composite z-score in the test with Albumin (Bos taurus) is 0.975; in test [2], 0.323; in test [3], -0.0345; in [4] it was 0.766; in test [5] it was 3.18; in [6], 0.197. The composite z-score with Sam68 (KHDRBS1) is 0.592; in [7], -0.834; in test [8] it was 0.63; in test [9], 2.44; in [10] it was 1.24; in test [11], 0.922. Besides, the composite z-score in test [12] is 1; in test [13] it was -0.0189; in test [14], -0.841; in the test on Lefty1, -0.0252; in test [16] it was 1.01. The composite Z-score in [1] is -0.476 (inactive). Also, the z-score in [15] was -1.6; in [17], 2.51 (inactive).

`C=CCC(OC(C)=O)[C@@H]1[C@@H](N(Cc2ccc(-c3ccccc3)cc2)C(=O)Cc2ccc(F)cc2)c2cc(OCCCO)ccc2N1C(=O)Cc1ccc(OC)cc1` (stereo not given in full): the composite z-score in the test with Albumin (Bos taurus) is -0.0495; in [2] it was -0.0817; in test [3], -0.141; in [4], 0.207; in test [5], 0.377; in [6], 0.0514. The composite z-score is -0.274 in the test with Sam68 (KHDRBS1); -0.0031 in [7]; 0.774 in [8]; -0.148 in test [9]; -0.212 in test [10]; 0.328 in [11]. The composite z-score in test [12] is 0.397; in [13] it was 0.508; in test [14] it was -0.472; with Lefty1, -0.0463; in test [16], 0.687. Moreover, the composite Z-score in test [1] was -0.101 (inactive). In addition, the z-score in test [15] was 0.626; in test [17] it was -0.51 (inactive).
